# Laboratory results published in the supplement of paper PMC6555819.
# What was measured:
# Assay in all cases: PBM binding z-score (relative to random genomic background probes); higher = stronger binding; sequences stand for … in GC…GCGATTGACAGCGTAGAATGAAGG
# [1] = tested on: PPARg:RXRa DBDmut IVT, anti-RXR (DBD mutation: RXRa K156A/R161A, NR concentration 270 nM, RXRa partner concentration 90 nM)
# Summary of the method: (§1)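 Ligand-free nuclear receptor dimers were applied to custom Agilent 4×180K protein-binding microarrays whose double-stranded probes carried direct-repeat seeds, single-nucleotide variants, half-site ablations and random human genomic background sequences in 34-nt variable regions. Incubation lasted 1 h. Binding z-scores were computed against the random background probes from regression-normalized fluorescence.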
# [2] = tested on: PPARg:RXRa IVT, anti-PPARg (NR concentration 270 nM, RXRa partner concentration 90 nM)
# Summary of the method: as §1
# [3] = tested on: PPARg DBDmut:RXRa IVT, anti-PPARg (DBD mutation: PPARg1 K132A/R137A, NR concentration 270 nM, RXRa partner concentration 90 nM)
# Summary of the method: as §1
# [4] = tested on: PPARg DBDmut IVT, anti-PPARg (DBD mutation: PPARg1 K132A/R137A, NR concentration 270 nM)
# Summary of the method: as §1
# [5] = tested on: PPARg homodimer (NR concentration 180 nM)
# Summary of the method: as §1
# [6] = tested on: PXR:RXRa (NR concentration 270 nM, RXRa partner concentration 90 nM)
# Summary of the method: as §1
# [7] = tested on: PXR homodimer (NR concentration 270 nM)
# Summary of the method: as §1
# [8] = tested on: RARa:RXR (NR concentration 270 nM, RXRa partner concentration 90 nM)
# Summary of the method: as §1
# [9] = tested on: RARa homodimer (NR concentration 270 nM)
# Summary of the method: as §1
# [10] = tested on: RARb:RXRa (NR concentration 270 nM, RXRa partner concentration 90 nM)
# Summary of the method: as §1
Sequence,PBM binding z-score [1],PBM binding z-score [2],PBM binding z-score [3],PBM binding z-score [4],PBM binding z-score [5],PBM binding z-score [6],PBM binding z-score [7],PBM binding z-score [8],PBM binding z-score [9],PBM binding z-score [10]
TCTTGTACATCAACAGGAGGTTAAGAAAGATCGA,1.52,0.927,1.32,1.51,-0.544,0.873,0.161,1.09,0.409,0.66
GCTGCTAGATCAGGTTGGTCAGCTAACGGGTACG,-0.422,-0.787,-0.302,-0.87,-0.314,-0.686,-0.557,-0.344,-1.48,-0.392
TCGAGAAGGTTACCAATGGGGCATTCAGCTTTCT,1.39,0.663,-1.15,-0.173,0.132,0.773,-1,1.49,-0.803,2.26
GCGACTGCGGCAAAGCAGGTTACCATAAGGTTGG,-0.386,-0.26,-0.756,-1.23,-0.726,-0.186,-0.666,0.143,-1.11,-0.06
GCGACTGGGGCATTAGCAGGTTACCATAACTTAA,3.92,2.83,-0.21,-0.476,0.463,-0.152,-0.13,0.182,-0.164,0.559
ACTAGTTGGTCAACTGAGGTCACACACAATTCGG,2.42,3.75,1.07,0.421,2.02,6,1.2,4.59,1.19,4.1
CCTAGCAGGCCAATCTGGATCACTCAAGGCTTGA,1.73,0.817,-1.11,-1.19,-0.873,-0.635,-0.965,-0.47,-0.695,0.0834
TCATATAGGGAAATGCTAGGTGAAAGTCCGATCT,2.89,1.33,1.18,0.79,0.712,0.607,0.552,0.746,0.849,0.226
TATACAGGTTCAAAGGCCAGAGTACGAATGTCGA,0.255,1.44,0.672,0.97,1.53,2.53,1.35,2.91,1.41,2.2
CGCACTAGGTCAAGGACAGTGAATCTCCGCACGC,8.02,7.89,1.21,0.566,1.2,1.15,0.0235,1.92,0.00773,3.92
CGTCCAAGGTCATAGTAGGTCAGTGAAGACAGAT,4.15,5.33,1.45,-0.159,2.97,5.67,2.73,5.14,1.92,5.12
CGTCCAAGGTCAGCAGGTAAGTGAAAGCGACGTG,2.46,2.83,0.325,-0.0804,2.47,2.54,-0.0164,3.47,1.22,5
GCATATAGGTAATACAAGATGAAAGTCCGATTGT,4.04,2.21,1.01,1.1,0.319,0.0663,0.0386,0.202,0.786,-0.216
ACTAGCAGCCCAAGGGTCACTCAAGATTAGTCCG,-0.509,1.13,-0.437,-0.614,1.34,2.97,0.208,3.58,0.48,3.27
CAAACTAGGTCACAGAGGTGAAAGTCCGTGCGTA,8.61,8.94,5.86,4.85,2.36,3.51,0.909,4.08,0.879,4.42
AGATGTAGGTTATCGGGTCATTCAGTTTGCGCAT,7.36,7.13,2.95,1.82,2.53,4.02,7.55,4.01,1.35,2.73
ACAATGAGGTTACCAAAGATCAGGGAAACGCTTG,2.64,2.42,0.961,1.48,0.966,1.52,0.0541,2.2,0.0916,2.32
CCGACTGGGGCAGAAAGGTTACCATTCCATCCGG,1.94,1.83,-1,-1.28,0.284,0.744,-0.202,1.33,0.0232,1.52
TCTTGTAGATCAACAGGAGGTTAGGAAAGATCGA,1.53,0.599,0.272,0.48,-0.426,0.183,-0.275,0.125,0.162,0.117
ACAGACAGGTGAGTGAAGGTAGCTCAGCTGGACG,0.722,0.62,-0.147,-1.08,-0.296,-0.618,-0.525,-0.193,-0.484,0.202
CCTTACGGGTAAAGGTTATAGCACGGGTGGTACG,-0.138,1.7,-0.079,-0.348,1.08,1.1,0.1,2.04,0.398,1.82
CCTATTAGTTGACCATAAGGGCAACTGAAGCTCG,0.175,0.85,0.663,0.553,1.38,1,0.613,0.807,1.39,1.73
GGAACGAGAGCAAGTTGATAGCAGAGTTTGATGG,0.286,-0.607,-0.891,-0.825,-0.674,-0.482,0.00313,-0.584,-0.345,-0.427
GATACAGTGTCAAGGCCAGAGTACGCGTATTGAT,0.318,0.795,0.0882,0.292,0.275,-0.0079,0.246,0.272,-0.156,1.46

Sequence,PBM binding z-score [1],PBM binding z-score [2],PBM binding z-score [3],PBM binding z-score [4],PBM binding z-score [5],PBM binding z-score [6],PBM binding z-score [7],PBM binding z-score [8],PBM binding z-score [9],PBM binding z-score [10]
TAGCCGAGGTCAGATCGGGCCAGTATACGCTATA,0.468,2.23,0.311,-0.734,1.19,4.38,-0.437,3.81,-0.0454,4.42
ATCGAAAGGTGGTGAGGTGAGTATACAGAAAGGC,-0.246,0.807,0.968,1.51,0.911,0.257,0.574,0.614,0.646,0.849
ATACCAAGGTGATCGTGAGGTCCTTGATACTAAC,0.257,0.989,0.0116,-0.0653,-0.043,0.241,0.00841,0.662,0.0164,0.729
TCATATAGATAATACAGGTGAAAGTCGGCATCTA,2.86,1.53,1.59,1.15,0.855,0.717,0.495,1.04,2.03,0.481
ACTCCGAGGACAAAGGTCAGAGCTACGCCAGTGA,1.44,4.05,0.71,-0.0719,6.93,4.53,0.63,5.82,2.61,4.58
AGTCAAAGTGCACTAGGTAACGTAAGATTCAGCT,1.83,3.56,0.58,-0.0287,0.167,0.215,0.189,0.315,-0.372,1.53
ATCTCTAGTTAAAAGTTCAGTGAATCCCGAGGAT,0.0721,0.398,0.853,1.16,1.56,1.9,2,1.03,1.8,2.2
TGTCAAAGTTCAAGGGTAACGTAAGTATCCACAC,-0.0175,4.63,1.78,1.04,2.41,4.83,2.3,4.95,0.926,5.05
ACTATTAGTTGACTTCGGGCAACCGATACGACGC,-0.0241,0.38,0.985,0.939,0.728,0.138,0.00546,0.411,0.245,0.417
CGTCCAAGGTCAAGGTCAGTGGAAGAGACTCGAA,3.54,4.55,0.113,-0.109,3.84,4.68,1.08,4.79,0.944,5.61
ATATGTAGGTTTCATCCGGGTCATTCAGGCTATG,4.9,4.69,1.71,1.7,1.33,2.86,2.28,2.55,0.582,1.43
CCTACTGGGCCATTCAGAGGTCGTTGATCATATG,4.62,3.78,-0.302,0.289,0.217,1.55,0.112,1.27,-0.226,1.11
TCTTGTAGATCAATAGAGGTCAAGAAAGTGCGCT,1.9,2.9,1.22,0.341,1.79,5.53,1.38,4.29,0.852,3.26
ACTAGCAGGCCATGGGTCACTCAAGATTAGTCCG,0.912,2.7,-0.371,-0.346,0.473,0.85,-0.43,1.56,-0.392,1.94
CCTAGCAGGCCAATCTGGGTCACTCATGGCTTGA,4.04,4.89,-0.176,-0.808,0.139,0.641,-0.181,0.915,-0.68,1.44
CGTCCAAGGTCAGCAGGTCAGTAAAAGCGACGTG,2.72,3.62,0.159,-0.726,3.33,3.43,0.607,4.46,0.549,5.51
CCTTACGGGTAACTGACAGGTTATAGCATTTGGA,1.03,0.095,-0.022,-0.575,0.529,0.109,-0.252,0.585,0.214,0.274
TCAGATAGGTAAATGCTAGGTGAAAGTCCGATCT,2.06,0.684,0.761,0.0198,0.547,0.13,-0.341,0.568,-0.137,0.156
CTACCAAGGTTAACAAGGTCGTTGATTACTATTC,1.98,1.78,0.186,0.431,1.25,4.32,8.81,3.19,0.369,2.81
ATACCACGGTGATCGTGAGGTCGTTGATACTAAC,-0.0691,0.808,0.255,0.824,0.823,1.6,0.891,1.57,0.137,0.885
GGAACGAGGGCAAGTTGATAGCCGAGTTTGATGG,3.6,2.74,-0.528,-0.707,0.106,0.822,0.247,0.442,-0.485,2.88
CAGCCTAGGTCAGGTCCAGTATAGGAGGAACGTT,1.02,0.846,-0.384,-1.31,0.577,0.126,-0.567,0.528,-0.0442,3
GCTCGGTGGACAAGGTCAGAGCTTTGTCCGTAGA,0.124,0.413,-1.69,-0.301,0.136,1.68,-0.455,2.25,-0.966,2.68
CCTAGCAGGCCAGTCTGGGTCACTCAAGGCTTGA,1.92,2.62,-1.53,-2.16,-0.0647,0.811,-0.718,1.45,-1.53,1.42
